Compound activity from PubChem.
Giardia killer: Giardia lamblia killing; Giardia lamblia trophozoite viability; activity change, % at 7.66 µM, hits read low; actives 0.15% (n = 340,000); AID 540267; in the data active means activity change below about -80%; inconclusive means between about -30% and that limit;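 further: parasites exposed to compound for two days anaerobically before the ATP read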
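ATP-content bioluminescence gauges trophozoite survival. Cells (100/well) receive compound and incubate anaerobically for 48 hrs at 37 deg C; detection reagent follows for 15-30 min at room temperature.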
A549 viability: kills or reduces viability of A549 cells in Nrf2 counter-screen; A549 ARE-Fluc cells, CellTiter-Fluor viability, 18-24 h; Potency, µM (titrated, usually from 46 µM), actives largely listed as inhibitors; actives 0.16% (n = 390,000)
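A549 ARE-Fluc cells in 5% FBS OPTI-MEM, 5000 cells/well, rested 2 h then exposed to compounds in concentration-response for 18-24 h at 37 °C. Viability by CellTiter-Fluor fluorescence (Ex 405/Em 525) after 30 min; luciferase luminescence (BugLite, 15 min, RT) read afterwards.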
Nrf2 inh: Nrf2 pathway inhibition; A549 ARE-Fluc reporter, luciferase luminescence, 18-24 h; Potency, µM (doses to about 46 µM), most hits filed as inhibitors; actives 2.1% (n = 360,000); further: nearly all actives have a fitted effect of over 60% in size
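Nrf2 activity is the BugLite luminescence, read 15 min after reagent at room temperature, following CellTiter-Fluor cytotoxicity readout (30 min, 37C). Compound titrations were applied for 18-24 h to 5000 A549 ARE_Fluc cells/well in 5% FBS OPTI-MEM.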
KB-3-1 tox: kills parental KB-3-1 adenocarcinoma cells; Potency, µM (titrated, usually from 46.1 µM), actives largely listed as cytotoxic; actives 1.4% (n = 400,000); KB-3-1 viability, CellTiter-Glo ATP luminescence, 72 h; further: nearly all actives have a fitted effect of over 60% in size
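Cells are dispensed, compounds pinned in, plates held at 37 °C for 72 h, then CellTiter-Glo is added and luminescence read after 10 minutes. Cell line: parental KB-3-1 in phenol-red-free DMEM, 10% FBS.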
KB-V1 MDR tox: kills drug-selected multidrug resistant KB-V1 cells. KB-V1 MDR cells viability, CellTiter-Glo, 72 h. Potency, µM (titrated, usually from 46.1 µM), usual class: cytotoxic. actives 3.4% (n = 400,000); further: nearly all actives have a fitted effect of over 60% in size
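Potencies derive from concentration-effect curves fitted to normalized luminescence (CellTiter-Glo) of KB-V1 cells treated for 72 h at 37 degrees C in phenol-red-free DMEM containing 10% FBS.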
PI4K2A block: blocks human PI4K2A kinase activity | AID 1346378 | actives 0.13% (n = 420,000) | Q9BTU6 | activity change, negative = inhibition, % at 76.9 µM | purified PI4K2A, ADP-Glo luminescence, 1 h; stronger effect = lower value; in the data active means activity change below about -50%; inconclusive means mostly about -30% to -49%
Target sequence (Q9BTU6 whole entry, looked up): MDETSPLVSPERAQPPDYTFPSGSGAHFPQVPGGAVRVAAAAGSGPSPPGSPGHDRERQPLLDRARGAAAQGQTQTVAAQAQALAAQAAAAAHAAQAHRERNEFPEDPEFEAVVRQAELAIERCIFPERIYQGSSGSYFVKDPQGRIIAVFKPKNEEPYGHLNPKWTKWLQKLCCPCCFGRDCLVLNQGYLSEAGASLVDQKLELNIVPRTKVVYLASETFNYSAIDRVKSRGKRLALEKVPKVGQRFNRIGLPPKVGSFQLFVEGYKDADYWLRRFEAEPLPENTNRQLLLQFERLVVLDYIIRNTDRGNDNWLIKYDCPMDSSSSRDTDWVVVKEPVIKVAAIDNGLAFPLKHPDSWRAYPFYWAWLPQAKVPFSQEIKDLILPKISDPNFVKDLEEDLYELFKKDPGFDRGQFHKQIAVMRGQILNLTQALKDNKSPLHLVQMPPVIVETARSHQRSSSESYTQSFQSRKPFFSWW
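In this quantitative HTS, ADP production by PI4K2A was quantified luminescently after 1 h at ambient temperature; 100 microM adenosine served as plate-quality control.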
A number is an active result; n = inactive; u = inconclusive; x = no result given; ! = a repeat was not active. Only some compounds are listed: those with a hit (about 5.7% of all), similar ones and a draw of the others. Unless noted, the call rests on the fitted dose curve; in most records, active means well fitted curve in the direction sought with a large enough effect; inconclusive means small, poorly fitted or top-dose-only effect, or another doubt; inactive means no such curve, though single readings can be large; an effect the other way counts as inactive or inconclusive.

SMILES	Giardia killer	A549 viability	Nrf2 inh	KB-3-1 tox	KB-V1 MDR tox	PI4K2A block
Cn1c(NC(=O)c2ccccc2)nc(Cc2ccccc2)c1Cc1ccccc1	x	x	x	x	x	n
Cc1nc(-c2ccc(C(=O)N3CCOCC3)cc2)cs1	n	n	x	n	n	n
Nc1nc(N)c2nc(CNc3ccc(C(=O)NC(CCC(=O)O)C(=O)O)cc3)cnc2n1 (configuration not stated)	x	x	x	n	n	n
Cc1ccc(C=Nc2ccccc2C(=O)Nc2ccccc2)cc1	u	n	n	n	n	n
COCCCNC(=S)N1CCN(c2nc(-c3ccccc3)cs2)CC1	n	n	12µM	n	n	n
COc1ccc2nc(SCC(=O)Nc3ccccc3C#N)[nH]c2c1	n	n	n	n	n	n
CCC(C)N(C(=O)CNc1nnnn1-c1ccccc1)C(C)CC (configuration not stated)	x	x	x	x	x	n
O=C(Nc1ccc(OC(F)(F)F)cc1)c1[nH]ncc1[N+](=O)[O-]	n	u	7.3µM	n	n	n
c1ccc(-c2c[nH]c3cccc(-c4cc5ccccc5o4)c23)cc1	x	x	x	x	x	n
CCCc1cc(N2CCCC(C(=O)Nc3ccc(OC)cc3OC)C2)n2ncnc2n1 (configuration not stated)	n	n	x	u	3.7µM	n
COC(=O)[C@]12C[C@H](CC(=O)N3CCCCC3)C(=O)N(Cc3ccco3)C1=C[C@H](C1CCCC1)O[C@@H]2C	x	x	x	x	x	n
O=C(Nc1ccc(Cl)cc1)N1CCN(C(=O)C2CCCO2)CC1 (configuration not stated)	n	n	n	n	n	n
COC(=O)c1ccc(NC(=O)COc2ccc(S(=O)(=O)N3CCCCC3)cc2)cc1	n	n	x	n	5.2µM	n
CCOC(=O)c1c(NC(=O)c2cccc(N3C(=O)CCC3=O)c2)sc(C)c1C	u	n	n	n	10µM	n
Cc1ccccc1C(O)c1ccncc1 (configuration not stated)	n	n	x	n	n	n
CC(=O)c1c(C)n([O-])c2cc(F)c(F)cc2[n+]1=O	u	n	n	16.4µM	u	n
COc1cc(/C=C2\SC(=O)N(c3ccc(Cl)cc3)C2=O)cc([N+](=O)[O-])c1O	u	16µM	u	n	n	n
CCOc1ccccc1N1CCN(C(=O)c2cc3ccccc3cc2OC)CC1	n	u	n	3.7µM	16µM	n
CCOC(=O)n1c(=O)oc2cc(S(=O)(=O)N3CCCCC3)ccc21	n	n	n	n	23.1µM	n
COc1ccc(N2CCN(C(=S)Nc3ccccc3)CC2)cc1	n	n	n	n	n	n
O=C(CCn1c(=O)c2ccccc2n(CC(=O)Nc2ccc(F)cc2)c1=O)NCCc1ccccc1	x	n	n	n	n	n
CCN(CC)c1ccc(NC(=O)c2ccccc2)cc1S(=O)(=O)Nc1ccccc1OC	n	n	n	n	15µM	n
Cc1nn(CC(C)C(=O)N2CCN(S(=O)(=O)c3ccc(Cl)cc3)CC2)c(C)c1C (configuration not stated)	n	n	n	n	21µM	n
Cn1c(=O)oc2cc(S(=O)(=O)N3CCN(C(=O)C4CCCO4)CC3)ccc21 (configuration not stated)	x	x	x	x	x	n
Cc1nc(N/N=C/c2ccc(O)cc2O)cc(N2CCOCC2)n1	n	n	21µM	u	u	n
SMILES	Giardia killer	A549 viability	Nrf2 inh	KB-3-1 tox	KB-V1 MDR tox	PI4K2A block
CCCN=C(C)c1c(-c2ccccc2)[nH]n(-c2nc3ccccc3s2)c1=O	n	n	u	n	8.2µM	n
COc1ccc(CNC(=O)c2cccc(S(=O)(=O)N3CCN(c4ccc(F)cc4)CC3)c2)cc1	n	n	u	n	n	n
Cc1cc(-c2nnc3n2CCCCC3)c(C)n1-c1ccccc1	n	n	n	u	21µM	n
O=C(Nc1ccccc1)c1ccc2nc(-c3ccco3)c(-c3ccco3)nc2c1	n	u	u	n	u	-51
CCOC(=O)c1c(C)[nH]c(C(=O)N/N=C/c2ccc(OC)c(OC)c2)c1C	u	n	n	u	n	n
O=C(Nc1ccccc1)N1CCN(c2cccc(C(F)(F)F)c2)CC1	n	n	23.1µM	n	u	n
O=C1C2CC=CCC2C(=O)N1c1cccc(OS(=O)(=O)c2ccc3ccccc3c2)c1 (configuration not stated)	n	n	n	n	21µM	n
Cc1nc(NCc2cccnc2)c2c3c(sc2n1)CCCC3	n	n	u	u	u	n
COc1ccc(C(=O)Nc2nc3ccccc3s2)c(OC)c1	-95	n	7.3µM	7.3µM	6.5µM	n
Cc1cc(/C=N/n2cnnc2)c(C)n1-c1ccc(OCc2ccc(Cl)cc2Cl)cc1	n	u	x	7.31µM	5.17µM	n
CC(C)(C)OC(=O)NCCc1ccccc1/C=C/S(=O)(=O)NCc1ccccc1	x	x	x	x	x	n
O=C(NCc1ccccc1Cl)C1CCCN(c2nc3ccccc3o2)C1 (configuration not stated)	x	x	x	x	x	n
CCn1c(SCC(=O)OCc2ccccc2)nnc1-c1ccco1	n	n	n	n	n	n
CCOC(=O)CC[C@H]1CC[C@]2(CCCN(S(=O)(=O)C3CCCCC3)C2)O1	x	x	x	x	x	n
O=C(Nc1ccc(N2CCOCC2)c(Cl)c1)c1ccc(-n2cnnc2)cc1	n	n	n	n	n	n
Cc1[nH]c2ccccc2c1C(=O)C(=O)Nc1ccc2c(c1)OCCO2	n	n	n	n	n	n
CC1Sc2ccc(S(=O)(=O)N3CCN(c4cccc(Cl)c4)CC3)cc2NC1=O (configuration not stated)	n	n	n	n	n	n
S=C(Nc1ccccc1Cl)N(CCCN1CCOCC1)Cc1ccco1	n	n	n	n	21µM	n
O=C(NCC(c1cccs1)N1CCOCC1)c1cn(-c2ccccc2)nc1-c1ccc(F)cc1 (configuration not stated)	n	n	n	n	n	n
COc1ccc(C(C)=O)cc1CSc1nc2ccccc2c(=O)n1-c1ccccc1C	n	n	u	n	21µM	n
CC[C@H]1C=C[C@@H](C(=O)NS(=O)(=O)c2ccc(C)cc2)N(C(C)=O)C1	x	x	x	x	x	n
